# Laboratory results reported in the supplement of paper PMC11738630.
# System: Salmonella enterica serovar Typhimurium 14028s
# Experiment: approximate change in surviving CFU after surface colonization relative to water-only control (log10 CFU/mL change); higher = more surviving bacteria (less inhibition of surface colonization)
# Details: not stated (Biolog proprietary concentration), surface: plastic 96-well plate, 20-24 h at 25 °C
smiles,measurement,setting,value
COC(=O)[C@@H](C)O [D-Lactic Acid Methyl Ester],approximate change in surviving CFU (log10),"Biolog plate: PM2, Biolog well: F1",-0.15
OCc1ccccc1O[C@@H]1O[C@H](CO)[C@@H](O)[C@H](O)[C@H]1O [Salicin],approximate change in surviving CFU (log10),"Biolog plate: PM2, Biolog well: D2",0.0215
Cc1c[nH]c(=O)[nH]c1=O [Thymine],approximate change in surviving CFU (log10),"Biolog plate: PM3, Biolog well: F8",-0.58
OC[C@H](O)C(O)[C@@H](O)CO [L-Arabitol],approximate change in surviving CFU (log10),"Biolog plate: PM2, Biolog well: B7",1.12
NCC(=O)N[C@@H](CC(N)=O)C(=O)O,approximate change in surviving CFU (log10),"Biolog plate: PM3, Biolog well: H8",0.107
CCC(=O)C(=O)O [a-Keto-Butyric Acid],approximate change in surviving CFU (log10),"Biolog plate: PM1, Biolog well: D7",0.172
N[C@H](CCC(=O)O)C(=O)O [D-Glutamic Acid],approximate change in surviving CFU (log10),"Biolog plate: PM3, Biolog well: C6",0.837
OC[C@@H](O)[C@@H](O)CO [i-Erythritol],approximate change in surviving CFU (log10),"Biolog plate: PM2, Biolog well: B10",1.35
CCCCCCCC/C=C\CCCCCCCC(=O)OCCOCC(OCCO)C1OCC(OCCO)C1OCCO (centres undefined) [Tween 80],approximate change in surviving CFU (log10),"Biolog plate: PM1, Biolog well: E5",-0.58
O=C(O)CCC(=O)O [Succinic Acid],approximate change in surviving CFU (log10),"Biolog plate: PM1, Biolog well: A5",0.515
OC[C@H]1OC(O)[C@H](O)[C@@H](O)[C@H]1O (stereo partly drawn) [D-Galactose],approximate change in surviving CFU (log10),"Biolog plate: PM1, Biolog well: A6",1.59
OC[C@@H](O)[C@H](O)[C@H](O)[C@@H](O)CO [Dulcitol],approximate change in surviving CFU (log10),"Biolog plate: PM1, Biolog well: A12",1.03
OC[C@@H](O)[C@@H](O)[C@H](O)[C@@H](O)CO [D-Sorbitol],approximate change in surviving CFU (log10),"Biolog plate: PM1, Biolog well: B2",1.61
OC[C@H]1O[C@H](O[C@H]2[C@H](O)[C@@H](O)[C@H](O)O[C@@H]2CO)[C@H](O)[C@@H](O)[C@@H]1O [Maltose],approximate change in surviving CFU (log10),"Biolog plate: PM1, Biolog well: C10",1.57
OC[C@H]1O[C@@](CO)(O[C@H]2O[C@H](CO)[C@@H](O)[C@H](O)[C@H]2O)[C@@H](O)[C@@H]1O [Sucrose],approximate change in surviving CFU (log10),"Biolog plate: PM1, Biolog well: D11",0.987
OC[C@H]1O[C@H](O[C@H]2[C@H](O)[C@@H](O)[C@@H](O[C@H]3[C@H](O)[C@@H](O)[C@@H](O)O[C@@H]3CO)O[C@@H]2CO)[C@H](O)[C@@H](O)[C@@H]1O [Maltotriose],approximate change in surviving CFU (log10),"Biolog plate: PM1, Biolog well: E10",1.82
Nc1ncnc2c1ncn2[C@H]1C[C@H](O)[C@@H](CO)O1 [2-Deoxy Adenosine],approximate change in surviving CFU (log10),"Biolog plate: PM1, Biolog well: E11",1.37
CCC(=O)O [Propionic Acid],approximate change in surviving CFU (log10),"Biolog plate: PM1, Biolog well: F7",-0.987
NCC(=O)N[C@@H](CCC(=O)O)C(=O)O [Glycyl-L-Glutamic Acid],approximate change in surviving CFU (log10),"Biolog plate: PM1, Biolog well: G1",1.22
C[C@H](N)C(=O)NCC(=O)O [L-Alanyl-Glycine],approximate change in surviving CFU (log10),"Biolog plate: PM1, Biolog well: G6",0.966
NCC(=O)N1CCC[C@H]1C(=O)O [Glycyl-L-Proline],approximate change in surviving CFU (log10),"Biolog plate: PM1, Biolog well: H1",0.58
CC(=O)C(=O)O [Pyruvic Acid],approximate change in surviving CFU (log10),"Biolog plate: PM1, Biolog well: H8",-0.494
OC[C@H]1O[C@H](OC[C@H]2O[C@H](O[C@H]3[C@H](O)[C@@H](O)[C@@H](O)O[C@@H]3CO)[C@H](O)[C@@H](O)[C@@H]2O[C@H]2O[C@H](CO)[C@@H](O)[C@H](O)[C@H]2O)[C@H](O)[C@@H](O)[C@@H]1O [Glycogen],approximate change in surviving CFU (log10),"Biolog plate: PM2, Biolog well: A8",0.944
OC[C@@H]1OC(O)[C@@H](O)[C@H](O)[C@H]1O (stereo partly drawn) [L-Glucose],approximate change in surviving CFU (log10),"Biolog plate: PM2, Biolog well: C2",1.22
OC[C@H]1O[C@@](CO)(O[C@H]2O[C@H](CO)[C@@H](O)[C@H](O)[C@H]2O)[C@@H](O[C@H]2O[C@H](CO)[C@@H](O)[C@H](O)[C@H]2O)[C@@H]1O [D-Melezitose],approximate change in surviving CFU (log10),"Biolog plate: PM2, Biolog well: C4",1.16
CO[C@H]1O[C@H](CO)[C@@H](O)[C@H](O)[C@H]1O [a-Methyl-D-Glucoside],approximate change in surviving CFU (log10),"Biolog plate: PM2, Biolog well: C6",1.2
OC[C@@]12OC[C@@H](O1)[C@@H](O)[C@@H](O)[C@@H]2O [Sedoheptulosan],approximate change in surviving CFU (log10),"Biolog plate: PM2, Biolog well: D3",0.451
O=C(CO)[C@@H](O[C@H]1O[C@H](CO)[C@@H](O)[C@H](O)[C@H]1O)[C@H](O)[C@H](O)CO [Turanose],approximate change in surviving CFU (log10),"Biolog plate: PM2, Biolog well: D7",0.88
OC[C@@H](O)[C@H](O)[C@@H](O)CO [Xylitol],approximate change in surviving CFU (log10),"Biolog plate: PM2, Biolog well: D8",1.01
